Compound activity deposited in PubChem by National Center for Advancing Translational Sciences (NCATS).
Most compounds without a hit are left out; they make up all but 2.4% or so of the library.
Pol iota inh = inhibitors of human DNA polymerase iota | Q9UNA4 | Pol iota fluorescent replication assay, 10 min | Potency, µM (top dose mostly 115 µM), for the others: at the highest dose activity, negative = inhibition, actives largely listed as inhibitors | 1% of 390,000 active
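Pol iota at 10 nM preincubated 15 min with compounds at room temperature; reaction started with fluorescent substrate, 50 nM final. Fluorescence read kinetically at 0 and 10 min; buffer-only wells as negative control.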
POLK inh = DNA polymerase kappa (human) inhibition. Q9UBT6. purified Pol kappa, fluorescent DNA synthesis assay, 10 min. Potency, µM (titrated, usually from 107 µM), without a hit: top-dose activity, negative = inhibition, actives largely listed as inhibitors. 0.53% of 400,000 active; also: % is scaled to controls: 0 for no effect and ±100 for the full control effect
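Fluorescent qHTS in 1536-well format: enzyme (10 nM) and compound sat 15 min at room temperature before 50 nM substrate (final) was added. Signal taken at 0 and 10 min; no-enzyme buffer wells were negative controls.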
Pol eta inh = inhibitors of human DNA polymerase eta; Q9Y253; recombinant Pol eta, fluorescent DNA replication assay; Potency, µM (series often up to 114 µM), for the others: top-dose activity change, negative = inhibition, most hits filed as inhibitors; 1.2% of 390,000 active; also: % is scaled to controls: 0 for no effect and ±100 for the full control effect
Target sequence (Q9Y253 whole entry, looked up): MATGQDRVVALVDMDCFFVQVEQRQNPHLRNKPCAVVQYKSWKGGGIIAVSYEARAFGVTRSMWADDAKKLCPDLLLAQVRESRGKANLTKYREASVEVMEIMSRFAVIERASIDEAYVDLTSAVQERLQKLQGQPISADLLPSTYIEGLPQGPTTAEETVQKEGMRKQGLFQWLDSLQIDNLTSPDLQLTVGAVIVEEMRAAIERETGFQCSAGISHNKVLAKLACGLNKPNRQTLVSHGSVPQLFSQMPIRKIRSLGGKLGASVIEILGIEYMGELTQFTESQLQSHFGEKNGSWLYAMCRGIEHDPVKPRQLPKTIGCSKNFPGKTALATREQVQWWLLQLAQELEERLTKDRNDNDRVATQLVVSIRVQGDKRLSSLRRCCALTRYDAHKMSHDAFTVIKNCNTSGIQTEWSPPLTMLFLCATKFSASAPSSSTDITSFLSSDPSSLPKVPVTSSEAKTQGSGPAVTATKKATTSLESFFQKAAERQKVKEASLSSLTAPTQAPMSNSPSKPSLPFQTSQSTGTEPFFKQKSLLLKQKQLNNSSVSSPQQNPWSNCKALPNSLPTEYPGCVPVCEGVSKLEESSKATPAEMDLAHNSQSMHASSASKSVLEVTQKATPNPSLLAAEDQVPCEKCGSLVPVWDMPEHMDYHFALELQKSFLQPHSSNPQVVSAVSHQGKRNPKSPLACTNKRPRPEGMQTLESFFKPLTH
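Pol eta (10 nM) was preincubated with compounds for 15 min at room temperature, after which fluorescent replication substrate (50 nM final) was added to start the reaction. Fluorescence was read kinetically at 0 and 10 min.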
FEN1 inh = blocks human flap endonuclease 1 | Potency, µM (series often up to 114 µM), for inactives: top-dose activity change, negative = inhibition, most hits filed as inhibitors | Recombinant FEN1 flap cleavage, fluorescence, 15 min | 0.35% of 390,000 active | P39748; also: % is scaled to controls: 0 for no effect and ±100 for the full control effect; nearly all actives have a fitted effect of over 65% in size
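FEN1 at 10 nM, compound pretreatment for 15 min (room temperature), 50 nM final substrate to initiate; endpoint reads at 0 and 15 min; DMSO-only plates used as vehicle background.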
POLB inh = inhibitors of human DNA polymerase beta | P06746 | Pol beta primer extension/strand displacement, fluorescence kinetic | Potency, µM (titrated, usually from 114 µM), inactives show top-dose activity change, negative = inhibition, hits mostly inhibitors | 1.3% of 340,000 active | AID 485314; also: % is scaled to controls: 0 for no effect and ±100 for the full control effect
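Human Pol beta at 10 nM; strand-displacement substrate 50 nM final. Compound exposure 15 min at room temperature before start, reaction 10 min at room temperature.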
Tb PGK inh = inhibitors of T. brucei phosphoglycerate kinase; AID 602233; Potency, µM (highest dose often 57.5 µM), inactives show at the highest dose activity change, negative = inhibition, usual class: inhibitors; PGK/GAPDH coupled, Kinase-Glo luminescence, 60 min; 0.043% of 380,000 active; P07378; also: % is scaled to controls: 0 for no effect and ±100 for the full control effect; nearly all actives have a fitted effect of over 60% in size
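Recombinant glycosomal PGK reaction used 1,3-bisphosphoglycerate generated in-well by GAPDH (100nM final) in 100mM TEA pH 7.6, 5mM MgCl2, 0.01% Tween-20. After 60 minutes at room temperature, ATP was read by Kinase-Glo Plus luminescence end-point.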
PGK validate = blocks T. brucei phosphoglycerate kinase. shares compounds with POLK inh. TbPGK coupled GAPDH assay, Kinase-Glo luminescence. Potency, µM (top dose mostly 57.5 µM), for the others: at the highest dose activity change, negative = inhibition, most hits filed as inhibitors. 79% of 500 active. AID 686980; also: % is scaled to controls: 0 for no effect and ±100 for the full control effect; nearly all actives have a fitted effect of over 65% in size
Pol iota confirm = Confirm cherry-picked inhibitors of human polymerase iota; shares compounds with POLK inh; Pol iota primer extension, TAMRA/BHQ fluorescence; Potency, µM, most hits filed as inhibitors; 77% of 1,500 active
Active calls of the source: *; i = inactive; ? = inconclusive; nt = not tested or not shown; [ ] = remark or other dose. Calls follow the shape of the dose curve; as a rule, active = well fitted curve in the direction sought with a large enough effect; inconclusive = small, poorly fitted or top-dose-only effect, or another doubt; inactive = no such curve, though single readings can be large; an effect the other way counts as inactive or inconclusive. Potency is read from the fitted curve at half-maximal effect.

SMILES	Pol iota inh	POLK inh	Pol eta inh	FEN1 inh	POLB inh	Tb PGK inh	PGK validate	others
CC(=O)C[n+]1cccc2cc(Cl)ccc21	63%	-24%	nt	-1%	nt	nt	nt
Cc1ccc(Nc2nc(NCc3ccco3)nc3nccnc23)cc1	8%	-7%	nt	-10%	nt	nt	nt
Cc1ccc(NC(=O)CSc2nc3ccccc3c3nc(CCn4c(C)nc5ccccc54)nn23)cc1F	79µM*	-11%[60.1 µM]	?	-18%	?	-5%	nt	Pol iota confirm=?
COc1ccccc1NC(=O)c1cc2ccccc2o/c1=N\O	79µM*	-39%	?	-5%	20µM*	-8%	nt	Pol iota confirm=?
C/C(=N\NC(=O)c1cc(O)cc(O)c1)c1ccc(NC(=O)Cc2ccccc2)cc1	5µM*	22µM*	3.2µM*	50µM*	1.6µM*	7.9µM*	1.8µM*
COc1cc(OC)cc(-n2c(=O)c3ccccc3n(Cc3ccccc3C#N)c2=O)c1	-28%	-10%	-3%	14%	23%	6%	nt
CCCn1c(SCC(=O)Nc2cc(Cl)ccc2OC)nc(O)cc1=O	9%	-1%	-20%	11%	nt	-1%	nt
CC(C)(C)c1ccc(O)c(N=Cc2cccc([N+](=O)[O-])c2)c1	10%	16%	nt	-5%	nt	nt	nt
O=C(O)c1ccc(-n2cccc2/C=C2\SC(=O)N(Cc3ccc(Cl)c(Cl)c3)C2=O)cc1	nt	nt	nt	nt	nt	nt	nt	Pol iota confirm=67*
CCOc1ccc(-c2c(C(=O)N/N=C/c3cccnc3)nnn2-c2nonc2N)cc1	22µM*	?	?	-6%	?	i	nt	Pol iota confirm=?
CCOc1ccc(/C=N/NC(=O)c2cc3c(OC)cccc3[nH]2)cc1	25µM*	-37%	?	?	50µM*	-12%	nt	Pol iota confirm=?
Cc1cccc(NC(=O)c2ccc(Cn3nc(N4CCN(c5ccccc5)CC4)ccc3=O)o2)c1C	?	-15%	2%	-5%	-18%	-1%	nt
CN1CCN(CCCNC(=O)c2cc3c(-c4ccc(Cl)cc4)nn(C)c3s2)CC1	-10%	-5%	4%	?	?	10%	nt
CCOc1ccc(NC(=O)CSc2oc(-c3cccs3)nc2S(=O)(=O)c2ccc(Cl)cc2)cc1	6%	-17%	-24%	4%	13%	0%	nt
COc1cc([N+](=O)[O-])ccc1NC(=O)COC(=O)c1ccc(NC(N)=O)cc1	-18%	-8%	?	?	?	-2%	nt	Pol iota confirm=42*
CCOCCc1nnc(NC(=O)C(=O)c2cc(C)n(-c3ccc(C)c(C)c3)c2C)s1	0%	6%	5%	9%	-10%	9%	nt
CCn1cc(C(=O)O)c(=O)c2cc(F)c(N3CCN(S(=O)(=O)c4ccc(NC(=O)OC)cc4)CC3)cc21	17%	2%	?	?	?	-1%	nt	Pol iota confirm=34*
S=c1nc[nH]c2n[nH]nc12	-5%	1%	nt	-5%	nt	nt	nt
NNc1nc2c(Cl)c(Cl)ccc2s1	14µM*	?	?	?	?	?	?	Pol iota confirm=67*
Cc1cccc(C(=O)O/N=C(\N)c2ccccn2)c1	47%	-17%	-23%	13%	28%	?	nt
Cc1ccc(-c2nc3ccccc3o2)cc1NC(=S)NC(=O)/C=C/c1ccco1	?	-18%	22µM*	-8%	40µM*	2%	nt	Pol iota confirm=?
Nc1ccc(/C=C/c2nc3ccccc3s2)cc1	-20%	-23%	nt	-26%	nt	nt	nt
O=C(c1ccc2c3n(nc2c1)-c1ccccc1CO3)N1CCCCC1	36%	6%	-7%	-2%	5%	?	9.2µM*
Cc1ccc2c(=O)cc(CSc3ccccc3)[nH]c2c1C	-22%	-10%[60.1 µM]	-3%	-17%	34%	4%	nt
COc1ccc(NC(=O)c2noc3c2CCCC3)cc1Cl	-12%	-3%	-5%	19%	18%	-4%	nt
SMILES	Pol iota inh	POLK inh	Pol eta inh	FEN1 inh	POLB inh	Tb PGK inh	PGK validate	others
O=C(NCCC1=CCCCC1)c1cccc2c1C(=O)N(C1CCCCC1)C2	4%	1%[60.1 µM]	11%	-18%	-9%	-6%	nt
CCOc1ccccc1NC(=O)CSc1nnc2[nH]c(=O)cc(-c3ccccc3)n12	?	-18%[60.1 µM]	-14%	12%	11%	8%	nt
Cc1ccc(NC(=O)C(Cc2ccccc2)N2Cc3ccccc3C2=O)cc1Cl (stereo unspecified)	4%	0%	-19%	2%	1%	i	nt
COc1ccc(/C=N/Nc2nncc3ccccc23)cc1	-17%	-7%	5%	-3%	-4%	?	18µM*
CC1=C(C(=O)Nc2ccc(CC(=O)NCc3ccccc3C)cc2)SCCO1	20%	-2%	-15%	16%	5%	10%	nt
O=c1c(-c2ccc(F)cc2)nc2cnc(N3CCOCC3)nc2n1Cc1ccc(F)cc1	nt	6%[60.1 µM]	nt	nt	nt	nt	nt
Cc1ccccc1CSc1cn(CC(=O)N2CCCCCC2)c2ccccc12	17%	-12%	-15%	4%	-18%	i	nt
O=C(Nc1ccc(Cl)cc1)C1CCN(c2nc3ccccc3n3cccc23)CC1	2%	-16%	-16%	-3%	-16%	6%	nt
O=Cc1ccc(-c2nc3ccccc3s2)o1	29%	-12%	-7%	-18%	-22%	-14%	nt
C/C(=N/OC(=O)c1ccc(C)cc1)c1cccs1	10%	-11%	-2%	-9%	-12%	32µM*	10µM*
Cc1ccc(NC(=O)CN2C(=O)S/C(=C/c3ccc(-c4cccc(C(=O)O)c4)o3)C2=O)cc1	25µM*	32µM*	5.6µM*	20µM*	11µM*	10µM*	12µM*
O=S(=O)(c1ccc(-c2nnco2)cc1)N1CCCCC1	-5%	-1%	-19%	-23%	1%	3%	nt
CNc1ccc(/C=C(\CCC(=O)O)c2nc3ccccc3s2)cc1[N+](=O)[O-]	-1%	-15%	13µM*	-9%	32µM*	?	nt	Pol iota confirm=42*
CC(=O)COc1ccc2oc(=O)cc(-c3cc4ccccc4o3)c2c1	-5%	-2%	-20%	?	10%	-2%	nt
COc1ccc(-c2cn3cccnc3n2)cc1NC(=O)c1cc(C)cc(C)c1	8%	-4%[60.1 µM]	nt	-20%	?	nt	nt
CCCNC(=O)C1CCC(Cn2c(=O)c3sccc3n(CC(=O)NCc3cccc(OC)c3OC)c2=O)CC1 (stereo unspecified)	-14%	-21%	-6%	19%	-1%	5%	nt
